Data from PubChem BioAssay (NCATS).
Results filed as inconclusive are left out. Calls of active or inactive are those of the source. Unless noted, the call rests on the fitted dose curve; in most records, active means well fitted curve in either direction with a large enough effect (not every such curve was filed as active); inconclusive means small, poorly fitted or top-dose-only effect, or another doubt; inactive means flat fitted curve, though single readings scatter.

How the values were obtained:
[1] = biological target: Lysosomal acid glucosylceramidase (Homo sapiens) (UniProt P04062); assay: Glucocerebrosidase-p2 (AID 348; in the data active means potency below about 10 µM; further: potency means the concentration at half of the fitted maximal effect); settings: purified GBA, blue fluorogenic substrate, 40 min
In short: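 Normal human glucocerebrosidase (0.2 nM) with blue fluorogenic substrate (80 uM final) in citrate/phosphate pH 5.9 with 10mM sodium taurocholate, 0.01% tween-20; 40 min RT, NaOH/glycine stop; fluorescence Ex 365/Em 440; AC50 from a titration from 0.6 nM upwards.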

[2] = AP1 Signaling Pathway (AID 357); settings: ME-180 AP-1-bla reporter, EGF-induced, beta-lactamase ratio, 5 h; at 7.69 µM (top of the series) unless noted;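 further: ME-180 reporter cells stimulated with EGF at its EC50 level; on the % scale 0 is the no-effect control and ±100 the full control effect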
In short: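 Cells are seeded overnight, exposed to compound titrations and an EC50 level of EGF for 5 hours at 37 °C, then loaded with CCF4 dye for 2.5 hours. Beta-lactamase activity under the AP-1 element is read as a blue/green ratio.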

[3] = NFAT Signaling Pathway (AID 444); settings: Jurkat NFAT-bla M1, carbachol, beta-lactamase ratio, 5 h; at 7.69 µM (top of the series) unless noted;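 further: carbachol stimulus at about its EC50 of 1 µM final; on the % scale 0 is the no-effect control and ±100 the full control effect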
In short: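 Read-out: CCF4 FRET ratio (460 nm/530 nm) after 1 h RT dye loading, used for %activity and AC50 from titration series. Cells: Jurkat NFAT-β-lactamase/M1 line, treated with compound plus 1 uM carbachol for 5 h, 37 °C.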

[4] = Stat Signaling Pathway (AID 446); settings: ME-180 (cervical carcinoma) SIE beta-lactamase reporter, IL-6 stimulated, 5 h; at 7.69 µM (top of the series) unless noted;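 further: ME-180 cervical cancer cells given 40 pM IL-6 alongside compound; SIE-controlled beta-lactamase reporter measured as 460/530 nm FRET emission ratio; on the % scale 0 is the no-effect control and ±100 the full control effect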
In short: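 Emission at 460 and 530 nm (excitation 405 nm) reports SIE-controlled beta-lactamase in ME-180 cells. Cells received compound with 40 pM IL-6 for 5 hrs at 37 C; data scaled between 300 pM IL-6 and 125 nM JAK-inhibitor controls.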

[5] = biological target: Glucocorticoid receptor (Homo sapiens) (UniProt P04150); assay: GR-GFP Redistribution (AID 450;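 active means compounds whose dose series gives a full or clear partial fitted curve of increased nuclear translocation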; further: potency means the concentration at half of the fitted maximal effect); settings: U2OS GR-GFP nuclear translocation, laser cytometry, 2 h
[6] = biological target: Glucocorticoid receptor (Homo sapiens) (UniProt P04150); assay: GR-EFC Redistribution (AID 451; calls by dose curve; further: potency means the concentration at half of the fitted maximal effect); settings: CHO-K1 GR-EFC translocation, beta-gal luminescence, 2 h
In short: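 Translocation of GR-ED fusion to nuclear EA restores b-gal, read by luminescence after 1 h room-temperature detection. Engineered CHO-K1 biosensor cells, 1,000/well, exposed 2 h at 37 C to titrations up to 46 uM final.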

[7] = biological target: Mitogen-activated protein kinase 10 (Mus musculus) (UniProt Q61831); assay: JNK3 AlphaScreen Assay (AID 530); settings: JNK3 lysate, c-Jun phosphorylation; series mostly up to 11.4 µM;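 further: kinase came from lysate of stimulated human HepG2 cells; signal reports phosphorylation of biotinylated GST-cJun 1-79 at Ser73 with 10 µM ATP; on the % scale 0 is the no-effect control and ±100 the full control effect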
In short: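 qHTS titrations with 15 min compound pre-incubation before adding ATP (10 uM final). Read-out: AlphaScreen of Ser73-phosphorylated biotin-GST-cJun using HepG2 lysate JNK3 activated by IL-1β and TNFα.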

[8] = biological target: 3',5'-cyclic-AMP phosphodiesterase 4B (Homo sapiens) (UniProt Q07343); assay: qHTS Assay for Inhibitors of PDE-IV (AID 607; active means well fitted activation curve with a large enough effect in the main read-out, with a control signal flat, not every such curve was filed as active; further: % of control where 0% means no effect); settings: HEK293 ACTOne CNG channel cells, membrane potential fluorescence; series mostly up to 22.9 µM
In short: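 The readout is membrane depolarisation from a cAMP-sensing CNG channel, detected with a potential dye at ex 535/em 590. Cells were HEK293-derived (endogenous PDE-IV) at 1000 cells/well, titrated up to 22.9 uM final.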

Sequence of 3',5'-cyclic-AMP phosphodiesterase 4B (Homo sapiens) (Q07343 whole entry, looked up): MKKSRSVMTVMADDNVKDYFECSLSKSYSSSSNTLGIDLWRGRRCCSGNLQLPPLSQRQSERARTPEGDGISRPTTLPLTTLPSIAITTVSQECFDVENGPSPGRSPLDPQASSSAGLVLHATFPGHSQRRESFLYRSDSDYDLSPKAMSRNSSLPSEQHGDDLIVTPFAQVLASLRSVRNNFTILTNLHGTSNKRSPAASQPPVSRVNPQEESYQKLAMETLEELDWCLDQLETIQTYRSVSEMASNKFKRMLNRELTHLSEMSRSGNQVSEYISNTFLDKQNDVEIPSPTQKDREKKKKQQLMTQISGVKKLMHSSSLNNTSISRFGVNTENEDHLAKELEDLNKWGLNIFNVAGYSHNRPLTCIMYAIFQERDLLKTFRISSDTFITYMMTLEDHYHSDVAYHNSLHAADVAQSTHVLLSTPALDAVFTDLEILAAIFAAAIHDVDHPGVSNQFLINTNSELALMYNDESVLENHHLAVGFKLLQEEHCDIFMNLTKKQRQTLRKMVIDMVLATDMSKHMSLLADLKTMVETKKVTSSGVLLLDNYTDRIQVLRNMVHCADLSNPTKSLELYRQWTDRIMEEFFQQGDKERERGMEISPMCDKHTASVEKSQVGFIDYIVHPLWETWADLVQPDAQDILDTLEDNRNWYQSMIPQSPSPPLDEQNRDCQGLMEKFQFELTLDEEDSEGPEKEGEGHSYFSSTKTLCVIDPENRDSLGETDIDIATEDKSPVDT
Sequence of Glucocorticoid receptor (Homo sapiens) (P04150 whole entry, looked up, the tested form may be a part): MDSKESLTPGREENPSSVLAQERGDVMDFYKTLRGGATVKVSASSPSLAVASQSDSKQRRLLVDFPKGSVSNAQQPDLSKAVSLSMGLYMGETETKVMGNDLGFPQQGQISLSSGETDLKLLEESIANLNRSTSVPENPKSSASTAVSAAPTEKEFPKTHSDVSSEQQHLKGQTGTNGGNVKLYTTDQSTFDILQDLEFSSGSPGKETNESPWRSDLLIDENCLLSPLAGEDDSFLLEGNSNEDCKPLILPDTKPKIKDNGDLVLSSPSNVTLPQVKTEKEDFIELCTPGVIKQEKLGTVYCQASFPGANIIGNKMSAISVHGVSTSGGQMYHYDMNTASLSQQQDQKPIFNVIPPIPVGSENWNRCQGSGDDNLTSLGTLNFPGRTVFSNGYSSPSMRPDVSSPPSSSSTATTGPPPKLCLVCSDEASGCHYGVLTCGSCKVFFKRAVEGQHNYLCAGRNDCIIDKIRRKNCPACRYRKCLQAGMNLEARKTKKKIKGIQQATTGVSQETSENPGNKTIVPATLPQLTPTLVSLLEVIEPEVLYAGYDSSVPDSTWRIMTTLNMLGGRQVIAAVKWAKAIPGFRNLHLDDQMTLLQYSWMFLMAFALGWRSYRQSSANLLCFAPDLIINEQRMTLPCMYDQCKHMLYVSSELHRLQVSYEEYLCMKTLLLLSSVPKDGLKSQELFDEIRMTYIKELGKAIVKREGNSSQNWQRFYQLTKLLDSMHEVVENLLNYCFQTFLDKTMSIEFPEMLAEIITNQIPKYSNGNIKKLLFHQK
Sequence of Lysosomal acid glucosylceramidase (Homo sapiens) (P04062 whole entry, looked up): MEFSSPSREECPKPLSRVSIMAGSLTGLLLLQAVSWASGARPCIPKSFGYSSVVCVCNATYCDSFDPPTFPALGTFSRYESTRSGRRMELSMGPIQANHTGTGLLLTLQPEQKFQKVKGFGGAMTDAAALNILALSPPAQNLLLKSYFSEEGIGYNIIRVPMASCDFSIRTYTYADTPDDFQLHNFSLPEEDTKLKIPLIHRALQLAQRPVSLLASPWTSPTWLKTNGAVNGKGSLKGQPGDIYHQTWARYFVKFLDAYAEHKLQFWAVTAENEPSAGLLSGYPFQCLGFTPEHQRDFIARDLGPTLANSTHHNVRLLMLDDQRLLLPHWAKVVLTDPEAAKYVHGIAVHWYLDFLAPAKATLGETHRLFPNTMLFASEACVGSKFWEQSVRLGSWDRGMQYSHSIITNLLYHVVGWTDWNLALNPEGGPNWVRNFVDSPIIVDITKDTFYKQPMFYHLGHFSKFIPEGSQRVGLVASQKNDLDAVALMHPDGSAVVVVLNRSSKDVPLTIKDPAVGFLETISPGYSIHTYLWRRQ

O=C1c2ccccc2[C@@H]([C@@H]2c3ccccc3C(=O)c3cc(Br)ccc32)c2ccc(Br)cc21
inactive: Potency [1] > 11.4 µM | activity change, negative = inhibition [2] -5.16% | activity change, negative = inhibition [3] -5.27% | activity, negative = inhibition [4] 8.23% | Potency [5] > 46 µM | Potency [6] > 9.22 µM | Potency [7] | Potency [8]

c1ccc(CO[C@H]2NCCN2Cc2ccccc2)cc1
inactive: Potency [1] > 11.4 µM | activity change, negative = inhibition [2] 11% | activity change, negative = inhibition [3] 9.93% | activity, negative = inhibition [4] 12.8% | Potency [5] > 46 µM | Potency [6] > 9.22 µM | Potency [7] | Potency [8]

CC[C@@H](c1ccc2cc(O)ccc2c1)C(C)(C)C(=O)O
inactive: Potency [1] > 11.4 µM | activity change, negative = inhibition [2] -1.38% | activity change, negative = inhibition [3] 8.96% | activity, negative = inhibition [4] 6.79% | Potency [5] > 46 µM | Potency [6] > 9.22 µM | Potency [7] | Potency [8]

O=S1(=O)CCN(Cc2ccccn2)CC1
inactive: Potency [1] > 11.4 µM | activity change, negative = inhibition [2] 0.374% | activity change, negative = inhibition [3] 13% | activity, negative = inhibition [4] -10.3% | Potency [5] > 46 µM | Potency [6] > 9.22 µM | Potency [7] | Potency [8]

O=S(=O)(O)n1ccnc1 (tested in a mixture with another compound)
inactive: Potency [1] > 11.4 µM | activity change, negative = inhibition [2] -2.09% | activity change, negative = inhibition [3] 6.55% | activity, negative = inhibition [4] 0.01% | Potency [5] > 46 µM | Potency [6] > 9.22 µM | Potency [7] | Potency [8]

CN1[C@@H](c2ccccc2)CC(=NO)C[C@H]1c1ccccc1
inactive: Potency [1] > 11.4 µM | activity change, negative = inhibition [2] 0.163% | activity change, negative = inhibition [3] -20.1% | activity, negative = inhibition [4] 5.8% | Potency [5] > 46 µM | Potency [6] > 9.22 µM | Potency [7] | Potency [8]

N=C(N)C(N=Nc1ccccc1)C(=N)N (stereo not drawn)
inactive: Potency [1] > 11.4 µM | activity change, negative = inhibition [2] 1.88% | activity change, negative = inhibition [3] 3.59% | activity, negative = inhibition [4] 1.6% | Potency [5] > 46 µM | Potency [6] > 9.22 µM | Potency [7] | Potency [8]

O=C(O)/C=C\C=C/c1ccc2c(c1)OCO2
inactive: Potency [1] > 11.4 µM | activity change, negative = inhibition [2] 6.54% | activity change, negative = inhibition [3] 5.9% | activity, negative = inhibition [4] 1.24% | Potency [5] > 46 µM | Potency [6] > 9.22 µM | Potency [7] | Potency [8]

O=C(O)Cc1c[nH]c2ccc(F)cc12
inactive: Potency [1] > 11.4 µM | activity change, negative = inhibition [2] 0.0381% | activity change, negative = inhibition [3] 24.2% | activity, negative = inhibition [4] 5.52% | Potency [5] > 46 µM | Potency [6] > 9.22 µM | Potency [7] | Potency [8]

C(=N/Nc1ccccn1)/c1cccnc1
inactive: Potency [1] > 11.4 µM | activity change, negative = inhibition [2] 3.9% | activity change, negative = inhibition [3] 5.25% | activity, negative = inhibition [4] 2.75% | Potency [5] > 46 µM | Potency [6] > 9.22 µM | Potency [7] | Potency [8]

S=c1[nH]nc(SCc2ccccc2Cl)c2[nH]cnc12
inactive: Potency [1] > 11.4 µM | activity change, negative = inhibition [2] -6.3% | activity change, negative = inhibition [3] 0.186% | activity, negative = inhibition [4] -8.85% | Potency [5] > 46 µM | Potency [6] > 9.22 µM | Potency [7] | Potency [8]

NC(N)=NC(N)=Nc1ccc(C(=O)O)cc1
inactive: Potency [1] > 11.4 µM | activity change, negative = inhibition [2] 7% | activity change, negative = inhibition [3] 6.33% | activity, negative = inhibition [4] 16.2% | Potency [5] > 46 µM | Potency [6] > 9.22 µM | Potency [7] | Potency [8]

O=C(O)CCn1cnc2c(=S)nc[nH]c21
inactive: Potency [1] > 11.4 µM | activity change, negative = inhibition [2] -2.08% | activity change, negative = inhibition [3] 1.47% | activity, negative = inhibition [4] -0.455% | Potency [5] > 46 µM | Potency [6] > 9.22 µM | Potency [7] | Potency [8]

CN1CCN(CC(=O)Nc2cccc3ccccc23)CC1
inactive: Potency [1] > 11.4 µM | activity change, negative = inhibition [2] -2.71% | activity change, negative = inhibition [3] 5.99% | activity, negative = inhibition [4] 15.2% | Potency [5] > 46 µM | Potency [6] > 9.22 µM | Potency [7] | Potency [8]

NC(=O)C/C=C\CC(N)=O
inactive: Potency [1] > 11.4 µM | activity change, negative = inhibition [2] 1.15% | activity change, negative = inhibition [3] 10.3% | activity, negative = inhibition [4] -3.27% | Potency [5] > 46 µM | Potency [6] > 9.22 µM | Potency [7] | Potency [8]

Nc1nc(N)nc(CC(=O)O)n1
inactive: Potency [1] > 11.4 µM | activity change, negative = inhibition [2] 5.1% | activity change, negative = inhibition [3] 15.8% | activity, negative = inhibition [4] 0.411% | Potency [5] > 46 µM | Potency [6] > 9.22 µM | Potency [7] | Potency [8]
